Measured values: PubChem BioAssay (NCI)
This is part of a sample that, as a whole, favours compounds with a hit. Of some 79,000 tested, about 15% had one in any assay. The source made the active and inactive calls. Rule as the data show it: active = growth inhibition above about 70%; inactive = the rest.

What was measured:
[1] = NCI Yeast Anticancer Drug Screen. Data for the rad52 strain (AID 147);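 also: 0% = growth of vehicle-treated control cultures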; conditions: S. cerevisiae rad52 mutant growth inhibition, hits give high values
Summary of the method: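 Vehicle-treated cultures served as the reference for growth inhibition of compound-exposed yeast bearing a DNA repair mutation.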

[2] = NCI Yeast Anticancer Drug Screen. Data for the wt1 strain (AID 149);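 also: 0% = growth of vehicle-treated wt1 cultures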; conditions: S. cerevisiae wt1 strain (SPY 50644) growth inhibition, hits give high values
Summary of the method: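 Readout: yeast growth inhibition, normalised to vehicle controls, in the wt1 strain exposed to test compounds.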

[3] = NCI Yeast Anticancer Drug Screen. Data for the rad50EPP+ strain (AID 151);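 also: 0% = growth of vehicle-treated control cultures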; conditions: S. cerevisiae rad50 mutant strain, hits give high values
Summary of the method: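 In this screen, rad50EPP+ yeast were exposed to compounds. Growth inhibition was scored against vehicle-treated controls.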

[4] = NCI Yeast Anticancer Drug Screen. Data for the mgt1 strain (AID 153); conditions: S. cerevisiae mgt1 mutant growth inhibition, hits give high values
Summary of the method: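 mgt1 strain exposed; growth vs vehicle control recorded as inhibition.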

[5] = NCI Yeast Anticancer Drug Screen. Data for the rad50 strain (AID 155);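 also: 0% = growth of vehicle-only cultures of the same strain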; conditions: S. cerevisiae rad50 strain growth inhibition, hits give high values
Summary of the method: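 Compounds were tested on a yeast strain with an engineered DNA damage repair alteration; the reported value is growth inhibition normalised to vehicle treatment.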

[6] = NCI Yeast Anticancer Drug Screen. Data for the mec2-1 strain (AID 157); conditions: S. cerevisiae mec2-1 strain, hits give high values
Summary of the method: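 Vehicle-treated cultures served as reference for growth inhibition of compound-exposed mec2-1 yeast.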

[7] = NCI Yeast Anticancer Drug Screen. Data for the sgs1 mgt1 strain (AID 161);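 also: 0% = growth of cultures given vehicle only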; conditions: S. cerevisiae sgs1 mgt1 strain, hits give high values
Summary of the method: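 Test agents were incubated with a DNA-repair-mutant yeast strain. Growth was then read and compared against vehicle-treated controls.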

[8] = NCI Yeast Anticancer Drug Screen. Data for the CLN2oe strain (AID 163);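 also: 0% = growth of vehicle-only control cultures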; conditions: S. cerevisiae CLN2oe strain, hits give high values
Summary of the method: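 Inhibition relative to vehicle-treated yeast is reported. Cells: strain with genetic alteration in cell-cycle control, grown with compound.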

[9] = NCI Yeast Anticancer Drug Screen. Data for the cln2 rad14 strain (AID 165);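 also: 0% = growth equal to vehicle treated cultures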; conditions: S. cerevisiae cln2 rad14 strain, hits give high values
Summary of the method: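 Each compound was tested on cln2 rad14 yeast. Inhibition of growth was calculated against vehicle-exposed controls.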

[10] = NCI Yeast Anticancer Drug Screen. Data for the bub3 strain (AID 167); conditions: S. cerevisiae bub3 mutant strain, hits give high values
Summary of the method: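 Growth of a checkpoint-deficient yeast mutant is measured after compound exposure. Values represent inhibition relative to vehicle.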

[11] = NCI Yeast Anticancer Drug Screen. Data for the wt2 strain (AID 169);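 also: 0% = growth of vehicle-treated yeast cultures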; conditions: S. cerevisiae wt2 strain growth inhibition, hits give high values
Summary of the method: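 Inhibition of yeast growth was determined after compound treatment, normalised to controls receiving only vehicle.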

[12] = NCI Yeast Anticancer Drug Screen. Data for the mlh1 strain (AID 171);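 also: 0% = growth of vehicle-treated control cultures of the same strain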; conditions: S. cerevisiae mlh1 strain growth inhibition, hits give high values
Summary of the method: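 Vehicle-normalised growth inhibition of a repair- or checkpoint-altered yeast strain following compound treatment.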

[13] = NCI Yeast Anticancer Drug Screen. Data for the sgs1 strain (AID 173);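 also: 0% = growth of vehicle-only control cultures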; conditions: S. cerevisiae sgs1 mutant, hits give high values
Summary of the method: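 Screen format: yeast with repair or checkpoint alterations, compound exposure, growth read relative to vehicle.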

[14] = NCI Yeast Anticancer Drug Screen. Data for the mlh1 rad18 strain (AID 175); conditions: S. cerevisiae mlh1 rad18 strain growth inhibition, hits give high values
Summary of the method: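 Vehicle-treated cultures served as the reference for growth inhibition in a yeast strain carrying DNA damage repair alterations exposed to each compound.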

[15] = NCI Yeast Anticancer Drug Screen. Data for the rad18 strain (AID 177); conditions: S. cerevisiae rad18 mutant growth inhibition, hits give high values
Summary of the method: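 Test articles were incubated with altered yeast defective in DNA damage repair. Results are given as inhibition of growth versus vehicle.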

[16] = NCI Yeast Anticancer Drug Screen. Data for the rad14 strain (AID 159);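 also: 0% = growth of vehicle-treated control cultures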; conditions: S. cerevisiae rad14 strain growth inhibition, hits give high values
Summary of the method: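 Compound-treated yeast with a defined DNA-repair lesion; growth inhibition normalised to vehicle-treated cultures.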

[17] = at 5.0 µM (retest, dose inferred, filed as 0.5)
[18] = at 50.0 µM (retest, dose inferred, filed as 5.0)

Measured: growth inhibition

Cc1cc(OCc2nc(N)nc(N)c2-c2ccc(Cl)c(Cl)c2)ccc1[N+](=O)[O-]
inactive: [1]; at 1.2 µM 0% | [1]; at 3.7 µM 1% | [1]; at 11.0 µM 0% | [1]; at 33.0 µM -1% | [1]; at 100.0 µM -2% | [2]; at 1.2 µM 1% | [2]; at 3.7 µM 1% | [2]; at 11.0 µM 3% | [2]; at 33.0 µM 3% | [2]; at 100.0 µM 4% | [3]; at 1.2 µM -1% | [3]; at 3.7 µM -3% | [3]; at 11.0 µM -1% | [3]; at 33.0 µM -1% | [3]; at 100.0 µM -1% | [4]; at 1.2 µM 2% | [4]; at 3.7 µM 5% | [4]; at 11.0 µM 2% | [4]; at 33.0 µM 1% | [4]; at 100.0 µM 10% | [5]; at 1.2 µM 0% | [5]; at 3.7 µM 6% | [5]; [17] 51% | [5]; at 11.0 µM -3% | [5]; at 33.0 µM 2% | [5]; at 100.0 µM 2% | [6]; at 1.2 µM 2% | [6]; at 3.7 µM 3% | [6]; [17] 48% | [6]; at 11.0 µM 0% | [6]; at 33.0 µM 3% | [6]; at 100.0 µM -10% | [7]; [17] 54% | [8]; at 1.2 µM 0% | [8]; at 3.7 µM 2% | [8]; at 11.0 µM 0% | [8]; at 33.0 µM 4% | [8]; at 100.0 µM 6% | [9]; [17] -1% | [9]; [18] 30% | [10]; at 1.2 µM 0% | [10]; at 3.7 µM -1% | [10]; [17] -9% | [10]; at 11.0 µM 0% | [10]; at 33.0 µM -2% | [10]; [18] 53% | [10]; at 100.0 µM 20% | [11]; at 1.2 µM 2% | [11]; at 3.7 µM 4% | [11]; at 11.0 µM 4% | [11]; at 33.0 µM 4% | [11]; at 100.0 µM 5% | [12]; at 1.2 µM 0% | [12]; at 3.7 µM 0% | [12]; at 11.0 µM 0% | [12]; at 33.0 µM -1% | [12]; at 100.0 µM 13% | [13]; at 1.2 µM -1% | [13]; at 3.7 µM -3% | [13]; at 11.0 µM -2% | [13]; at 33.0 µM -1% | [13]; at 100.0 µM 0% | [14]; [17] 26% | [15]; at 1.2 µM -3% | [15]; at 3.7 µM -4% | [15]; at 11.0 µM -8% | [15]; at 33.0 µM -15% | [15]; at 100.0 µM -23%
active: [5]; [18] 84% | [5]; at 50.0 µM 98.7% | [6]; [18] 87% | [6]; at 50.0 µM 95.8% | [7]; [18] 75% | [7]; at 50.0 µM 98.7% | [9]; at 50.0 µM 95% | [10]; at 50.0 µM 79.9% | [14]; [18] 85% | [14]; at 50.0 µM 98.5%

O=C(Cc1ccccc1)NNc1nc(NNC(=O)c2ccncc2)nc(Nc2ccc(Cl)cc2)n1
active: [10]; [18] 98%
inactive: [1]; at 1.2 µM 16% | [1]; at 3.7 µM 6% | [1]; at 11.0 µM 16% | [1]; at 33.0 µM 14% | [1]; at 100.0 µM 17% | [2]; at 1.2 µM -52% | [2]; at 3.7 µM -3% | [2]; at 11.0 µM 0% | [2]; at 33.0 µM -1% | [2]; at 100.0 µM -1% | [3]; at 1.2 µM 1% | [3]; at 3.7 µM 8% | [3]; at 11.0 µM 6% | [3]; at 33.0 µM 3% | [3]; at 100.0 µM 4% | [4]; at 1.2 µM 1% | [4]; at 3.7 µM 3% | [4]; at 11.0 µM 5% | [4]; at 33.0 µM 3% | [4]; at 100.0 µM -1% | [5]; at 1.2 µM -1% | [5]; at 3.7 µM 0% | [5]; [17] 3% | [5]; at 11.0 µM 0% | [5]; at 33.0 µM -1% | [5]; [18] 38% | [5]; at 50.0 µM 39.2% | [5]; at 100.0 µM 1% | [6]; at 1.2 µM -3% | [6]; at 3.7 µM -5% | [6]; [17] 6% | [6]; at 11.0 µM -1% | [6]; at 33.0 µM 4% | [6]; [18] 22% | [6]; at 50.0 µM 48.2% | [6]; at 100.0 µM -3% | [16]; at 1.2 µM 0% | [16]; at 3.7 µM 4% | [16]; at 11.0 µM 3% | [16]; at 33.0 µM 0% | [16]; at 100.0 µM 2% | [7]; [17] 1% | [7]; [18] 12% | [7]; at 50.0 µM 55.3% | [9]; [17] -21% | [9]; [18] 45% | [9]; at 50.0 µM 10.1% | [10]; at 1.2 µM -3% | [10]; at 3.7 µM -5% | [10]; [17] -7% | [10]; at 11.0 µM -4% | [10]; at 33.0 µM -6% | [10]; at 50.0 µM 31.8% | [10]; at 100.0 µM -7% | [11]; at 1.2 µM -4% | [11]; at 3.7 µM 2% | [11]; at 11.0 µM 4% | [11]; at 33.0 µM -1% | [11]; at 100.0 µM -2% | [12]; at 1.2 µM -2% | [12]; at 3.7 µM -1% | [12]; at 11.0 µM 0% | [12]; at 33.0 µM -2% | [12]; at 100.0 µM -3% | [14]; [17] 13% | [14]; [18] 14% | [14]; at 50.0 µM 59.9% | [15]; at 1.2 µM 9% | [15]; at 3.7 µM 10% | [15]; at 11.0 µM 19% | [15]; at 33.0 µM 19% | [15]; at 100.0 µM 15%
